# Measurements taken from paper PMC7862700, “An all-to-all approach to the identification of sequence-specific readers for epigenetic DNA modifications on cytosine”.
# Tests used:
# Assay in all cases: DAPPL (digital affinity profiling via proximity ligation, sequencing); 10 mM Tris-HCl pH 7.5, 50 mM NaCl, 1 mM DTT, 4% glycerol, room temperature, 30 min; GST-TFs on glutathione beads, 16-mer random dsDNA library, 0.1% formaldehyde crosslink after washing; high values mean tight binding
# FEV = target: T1, FEV (Homo sapiens, UniProt Q99581 1-238); details: protein: recombinant; tags: N-terminal GST; dsDNA, one strand shown
# T1 sequence: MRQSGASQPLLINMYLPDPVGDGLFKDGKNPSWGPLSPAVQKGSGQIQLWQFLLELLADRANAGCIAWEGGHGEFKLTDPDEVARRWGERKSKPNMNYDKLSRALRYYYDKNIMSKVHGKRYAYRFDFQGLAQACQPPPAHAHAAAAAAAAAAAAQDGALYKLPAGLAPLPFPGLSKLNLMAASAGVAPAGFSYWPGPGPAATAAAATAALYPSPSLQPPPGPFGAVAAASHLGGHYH
# In short: (§1)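 Beads coated with glutathione captured GST-fused human transcription factors that had been expressed in yeast, and the factors were then given DNA barcodes and pooled with a tag-only sample. The pools were incubated with 200 nmole of a random double-stranded 16-mer DNA library in Tris/NaCl/DTT/glycerol buffer for 30 min at room temperature, washed, crosslinked with 0.1% formaldehyde and proximity-ligated with BsaI/T4 ligase at 37 °C for 1 h. PCR amplification and Illumina NextSeq500 sequencing came last. Binding signal is each hexamer's read frequency for a factor divided by its frequency for the tag-only sample.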
# ETV5 = ETV5 (Homo sapiens, UniProt P41161 1-510); details: protein: recombinant; tags: N-terminal GST; dsDNA, one strand shown
# ETV5, sequence (P41161 whole entry): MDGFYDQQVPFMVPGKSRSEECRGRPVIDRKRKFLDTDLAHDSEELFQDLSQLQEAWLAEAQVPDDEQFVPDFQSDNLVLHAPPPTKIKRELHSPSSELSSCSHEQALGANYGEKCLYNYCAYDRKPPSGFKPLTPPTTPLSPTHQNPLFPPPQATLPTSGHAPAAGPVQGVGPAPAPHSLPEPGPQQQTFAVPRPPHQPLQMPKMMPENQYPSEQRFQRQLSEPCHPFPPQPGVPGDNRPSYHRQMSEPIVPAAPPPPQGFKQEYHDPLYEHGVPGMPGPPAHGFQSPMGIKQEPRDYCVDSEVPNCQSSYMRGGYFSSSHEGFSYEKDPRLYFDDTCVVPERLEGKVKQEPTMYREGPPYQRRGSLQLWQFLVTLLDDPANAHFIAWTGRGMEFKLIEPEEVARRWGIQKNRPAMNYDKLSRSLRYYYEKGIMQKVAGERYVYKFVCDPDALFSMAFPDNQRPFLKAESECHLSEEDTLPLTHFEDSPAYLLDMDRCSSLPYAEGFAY
# In short: as §1
# HSF1 = HSF1 (Homo sapiens, UniProt Q00613 1-529); details: protein: recombinant; tags: N-terminal GST; chain copies: 3; dsDNA, one strand shown
# HSF1, sequence (Q00613 whole entry): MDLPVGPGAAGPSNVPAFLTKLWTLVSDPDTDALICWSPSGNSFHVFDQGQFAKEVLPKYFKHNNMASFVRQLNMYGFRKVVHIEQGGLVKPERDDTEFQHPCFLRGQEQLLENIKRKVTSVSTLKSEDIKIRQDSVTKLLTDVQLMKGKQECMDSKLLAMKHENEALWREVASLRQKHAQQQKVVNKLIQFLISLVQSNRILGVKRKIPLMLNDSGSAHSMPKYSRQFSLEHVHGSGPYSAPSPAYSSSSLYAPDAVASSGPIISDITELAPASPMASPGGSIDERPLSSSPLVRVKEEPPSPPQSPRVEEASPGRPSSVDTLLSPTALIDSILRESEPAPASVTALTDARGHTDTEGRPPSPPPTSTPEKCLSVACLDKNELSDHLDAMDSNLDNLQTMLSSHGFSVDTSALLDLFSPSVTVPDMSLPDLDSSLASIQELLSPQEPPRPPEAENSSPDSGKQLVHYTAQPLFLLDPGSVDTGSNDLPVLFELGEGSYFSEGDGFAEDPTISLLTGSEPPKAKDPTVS
# In short: as §1
# SPIC = target: T2, SPIC (Homo sapiens, UniProt Q8N5J4 1-248); details: protein: recombinant; tags: N-terminal GST; dsDNA, one strand shown
# T2 sequence: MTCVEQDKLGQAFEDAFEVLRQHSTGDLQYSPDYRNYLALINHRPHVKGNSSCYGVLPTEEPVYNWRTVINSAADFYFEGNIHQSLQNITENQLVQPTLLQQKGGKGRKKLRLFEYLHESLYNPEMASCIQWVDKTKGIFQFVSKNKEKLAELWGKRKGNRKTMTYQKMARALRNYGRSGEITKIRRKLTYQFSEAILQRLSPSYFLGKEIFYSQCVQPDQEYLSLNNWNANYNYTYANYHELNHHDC
# In short: as §1
# ELF4 = ELF4 (Homo sapiens, UniProt Q99607 1-663); details: protein: recombinant; tags: N-terminal GST; dsDNA, one strand shown
# ELF4, sequence (Q99607 whole entry): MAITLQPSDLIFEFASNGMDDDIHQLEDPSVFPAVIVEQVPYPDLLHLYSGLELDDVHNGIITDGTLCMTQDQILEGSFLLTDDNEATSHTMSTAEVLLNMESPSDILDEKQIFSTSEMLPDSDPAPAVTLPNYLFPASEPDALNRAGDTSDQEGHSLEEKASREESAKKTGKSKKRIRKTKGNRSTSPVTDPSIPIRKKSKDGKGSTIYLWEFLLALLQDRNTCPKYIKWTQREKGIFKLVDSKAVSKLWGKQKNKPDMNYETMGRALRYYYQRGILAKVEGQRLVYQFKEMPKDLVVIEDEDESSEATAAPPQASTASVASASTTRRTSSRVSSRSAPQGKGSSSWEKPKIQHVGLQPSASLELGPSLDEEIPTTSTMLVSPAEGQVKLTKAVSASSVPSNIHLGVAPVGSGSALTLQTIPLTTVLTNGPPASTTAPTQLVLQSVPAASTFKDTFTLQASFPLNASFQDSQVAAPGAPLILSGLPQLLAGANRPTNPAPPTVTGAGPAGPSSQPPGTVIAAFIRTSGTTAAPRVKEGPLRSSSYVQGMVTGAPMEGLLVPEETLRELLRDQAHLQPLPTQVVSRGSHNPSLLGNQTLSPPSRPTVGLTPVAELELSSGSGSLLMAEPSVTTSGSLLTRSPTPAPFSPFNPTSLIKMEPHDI
# In short: as §1
# ELK4 = target: T3, ELK4 (Homo sapiens, UniProt P28324-2 1-405); details: protein: recombinant; tags: N-terminal GST; dsDNA, one strand shown
# T3 sequence: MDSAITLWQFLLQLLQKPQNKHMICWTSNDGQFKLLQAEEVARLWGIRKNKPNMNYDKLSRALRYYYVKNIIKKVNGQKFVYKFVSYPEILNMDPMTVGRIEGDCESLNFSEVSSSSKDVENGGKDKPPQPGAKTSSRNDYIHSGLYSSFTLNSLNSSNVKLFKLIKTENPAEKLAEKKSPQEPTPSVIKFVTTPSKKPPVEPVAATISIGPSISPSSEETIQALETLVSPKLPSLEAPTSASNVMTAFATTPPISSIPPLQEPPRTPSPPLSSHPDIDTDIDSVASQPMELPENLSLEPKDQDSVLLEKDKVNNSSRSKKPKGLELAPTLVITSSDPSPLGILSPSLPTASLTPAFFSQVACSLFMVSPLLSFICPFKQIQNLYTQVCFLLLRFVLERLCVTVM
# In short: as §1
# ETV2 = target: T4, ETV2 (Homo sapiens, UniProt O00321 1-342); details: protein: recombinant; tags: N-terminal GST; dsDNA, one strand shown
# T4 sequence: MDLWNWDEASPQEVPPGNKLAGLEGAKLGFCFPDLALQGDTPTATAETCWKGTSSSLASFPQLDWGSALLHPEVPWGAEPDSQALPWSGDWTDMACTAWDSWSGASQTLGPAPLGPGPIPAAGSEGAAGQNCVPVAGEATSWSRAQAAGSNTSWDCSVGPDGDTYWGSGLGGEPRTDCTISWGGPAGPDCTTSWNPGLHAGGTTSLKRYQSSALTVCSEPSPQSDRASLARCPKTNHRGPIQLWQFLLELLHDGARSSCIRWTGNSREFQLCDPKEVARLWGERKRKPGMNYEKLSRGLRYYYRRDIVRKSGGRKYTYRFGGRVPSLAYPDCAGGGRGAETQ
# In short: as §1
# ELF3 = target: T5, ELF3 (Homo sapiens, UniProt P78545 1-371); details: protein: recombinant; tags: N-terminal GST; dsDNA, one strand shown
# T5 sequence: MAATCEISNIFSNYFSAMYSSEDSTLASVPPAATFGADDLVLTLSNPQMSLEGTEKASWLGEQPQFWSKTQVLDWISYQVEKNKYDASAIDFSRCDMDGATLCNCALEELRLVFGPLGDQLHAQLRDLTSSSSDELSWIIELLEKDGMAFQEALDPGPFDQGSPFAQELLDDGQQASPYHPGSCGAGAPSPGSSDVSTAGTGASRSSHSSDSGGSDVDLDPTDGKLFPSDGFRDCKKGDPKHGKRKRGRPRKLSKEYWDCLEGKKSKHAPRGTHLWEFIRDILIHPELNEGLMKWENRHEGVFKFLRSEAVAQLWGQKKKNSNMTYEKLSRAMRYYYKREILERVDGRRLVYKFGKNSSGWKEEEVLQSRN
# In short: as §1
# CRX = CRX (Homo sapiens, UniProt O43186 1-299); details: protein: recombinant; tags: N-terminal GST; dsDNA, one strand shown
# CRX, sequence (O43186 whole entry): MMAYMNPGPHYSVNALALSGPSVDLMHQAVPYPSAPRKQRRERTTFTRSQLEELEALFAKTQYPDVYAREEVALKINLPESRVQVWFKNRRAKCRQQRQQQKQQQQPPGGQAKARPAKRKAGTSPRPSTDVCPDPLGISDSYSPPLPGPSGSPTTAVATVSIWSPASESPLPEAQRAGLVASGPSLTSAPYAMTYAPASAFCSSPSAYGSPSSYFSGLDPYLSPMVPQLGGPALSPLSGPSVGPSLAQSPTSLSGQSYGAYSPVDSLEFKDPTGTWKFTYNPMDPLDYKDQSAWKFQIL
# In short: as §1
# ETV1 = ETV1 (Homo sapiens, UniProt P50549 1-477); details: protein: recombinant; tags: N-terminal GST; dsDNA, one strand shown
# ETV1, sequence (P50549 whole entry): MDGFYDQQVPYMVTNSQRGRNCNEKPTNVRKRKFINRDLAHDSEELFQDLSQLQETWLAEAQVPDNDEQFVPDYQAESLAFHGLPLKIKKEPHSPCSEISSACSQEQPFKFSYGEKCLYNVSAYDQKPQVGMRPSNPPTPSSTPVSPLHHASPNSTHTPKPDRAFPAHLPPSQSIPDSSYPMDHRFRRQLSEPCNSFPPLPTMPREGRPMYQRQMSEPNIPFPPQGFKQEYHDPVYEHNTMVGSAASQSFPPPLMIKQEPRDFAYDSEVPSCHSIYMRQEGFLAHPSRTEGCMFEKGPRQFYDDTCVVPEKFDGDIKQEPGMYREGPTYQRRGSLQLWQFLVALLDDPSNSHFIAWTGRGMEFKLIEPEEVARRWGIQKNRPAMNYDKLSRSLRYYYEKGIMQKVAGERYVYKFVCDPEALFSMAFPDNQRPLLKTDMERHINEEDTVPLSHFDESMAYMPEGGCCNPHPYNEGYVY
# In short: as §1
# ERF = target: T6, ERF (Homo sapiens, UniProt P50548 1-548); details: protein: recombinant; tags: N-terminal GST; dsDNA, one strand shown
# T6 sequence: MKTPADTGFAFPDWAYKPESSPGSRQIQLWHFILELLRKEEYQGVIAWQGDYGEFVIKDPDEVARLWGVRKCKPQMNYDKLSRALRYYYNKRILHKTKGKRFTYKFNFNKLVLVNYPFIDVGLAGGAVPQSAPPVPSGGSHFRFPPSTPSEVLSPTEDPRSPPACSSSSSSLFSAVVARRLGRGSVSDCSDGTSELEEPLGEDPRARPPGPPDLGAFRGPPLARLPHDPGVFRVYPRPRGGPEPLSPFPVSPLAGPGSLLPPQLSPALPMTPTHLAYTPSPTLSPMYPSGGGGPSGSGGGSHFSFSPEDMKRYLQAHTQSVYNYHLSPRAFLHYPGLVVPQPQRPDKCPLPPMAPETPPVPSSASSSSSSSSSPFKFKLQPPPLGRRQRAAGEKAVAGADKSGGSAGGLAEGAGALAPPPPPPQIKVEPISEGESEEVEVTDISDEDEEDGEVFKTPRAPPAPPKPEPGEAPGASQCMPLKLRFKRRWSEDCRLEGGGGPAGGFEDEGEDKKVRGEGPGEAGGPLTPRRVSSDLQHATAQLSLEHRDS
# In short: as §1
# ETV3L = target: T7, ETV3L (Homo sapiens, UniProt Q6ZN32 1-361); details: protein: recombinant; tags: N-terminal GST; dsDNA, one strand shown
# T7 sequence: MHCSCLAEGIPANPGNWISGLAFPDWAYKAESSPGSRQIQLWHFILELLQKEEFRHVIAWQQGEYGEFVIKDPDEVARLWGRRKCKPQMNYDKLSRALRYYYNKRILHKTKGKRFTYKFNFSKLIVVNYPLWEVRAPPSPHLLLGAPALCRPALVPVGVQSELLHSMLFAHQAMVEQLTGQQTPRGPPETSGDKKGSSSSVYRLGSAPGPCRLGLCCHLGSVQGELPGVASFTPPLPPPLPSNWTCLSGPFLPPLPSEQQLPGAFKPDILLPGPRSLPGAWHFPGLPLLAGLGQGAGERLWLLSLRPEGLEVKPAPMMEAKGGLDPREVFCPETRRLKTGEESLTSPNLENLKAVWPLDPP
# In short: as §1
# ETS2 = target: T8, ETS2 (Homo sapiens, UniProt P15036 1-469); details: protein: recombinant; tags: N-terminal GST; dsDNA, one strand shown
# T8 sequence: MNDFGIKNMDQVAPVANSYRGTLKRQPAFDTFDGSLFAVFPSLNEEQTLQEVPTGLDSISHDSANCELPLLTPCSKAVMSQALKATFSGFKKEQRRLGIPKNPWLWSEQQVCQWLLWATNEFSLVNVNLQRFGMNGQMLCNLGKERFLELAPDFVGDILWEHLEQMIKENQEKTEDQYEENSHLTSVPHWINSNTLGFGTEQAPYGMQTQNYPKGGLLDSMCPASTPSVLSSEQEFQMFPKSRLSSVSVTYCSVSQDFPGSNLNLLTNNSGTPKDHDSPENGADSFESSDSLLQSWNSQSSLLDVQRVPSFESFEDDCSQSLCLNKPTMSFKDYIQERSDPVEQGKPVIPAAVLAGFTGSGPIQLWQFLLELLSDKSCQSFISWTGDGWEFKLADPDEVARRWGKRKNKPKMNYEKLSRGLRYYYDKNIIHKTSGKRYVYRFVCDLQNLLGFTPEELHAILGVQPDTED
# In short: as §1
# SPDEF = target: T9, SPDEF (Homo sapiens, UniProt O95238 1-335); details: protein: recombinant; tags: N-terminal GST; dsDNA, one strand shown
# T9 sequence: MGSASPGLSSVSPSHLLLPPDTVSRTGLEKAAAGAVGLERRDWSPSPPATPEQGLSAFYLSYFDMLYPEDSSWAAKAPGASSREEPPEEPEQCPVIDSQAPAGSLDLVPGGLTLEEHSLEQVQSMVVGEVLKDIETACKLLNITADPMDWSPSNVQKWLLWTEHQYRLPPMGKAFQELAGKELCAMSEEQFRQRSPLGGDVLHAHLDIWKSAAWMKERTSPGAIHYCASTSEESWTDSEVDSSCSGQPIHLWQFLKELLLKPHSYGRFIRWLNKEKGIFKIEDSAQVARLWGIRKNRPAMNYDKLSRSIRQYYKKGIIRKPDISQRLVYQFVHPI
# In short: as §1
# ETV7 = target: T10, ETV7 (Homo sapiens, UniProt Q9Y603 1-341); details: protein: recombinant; tags: N-terminal GST; dsDNA, one strand shown
# T10 sequence: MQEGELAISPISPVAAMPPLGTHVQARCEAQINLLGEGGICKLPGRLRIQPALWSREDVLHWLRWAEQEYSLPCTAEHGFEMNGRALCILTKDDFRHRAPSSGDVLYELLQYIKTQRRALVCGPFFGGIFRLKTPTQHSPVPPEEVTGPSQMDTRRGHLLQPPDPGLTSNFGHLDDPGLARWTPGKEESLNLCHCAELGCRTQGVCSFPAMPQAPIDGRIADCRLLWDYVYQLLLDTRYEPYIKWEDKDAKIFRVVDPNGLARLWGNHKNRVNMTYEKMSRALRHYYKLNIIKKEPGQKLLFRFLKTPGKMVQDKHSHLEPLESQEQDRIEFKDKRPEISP
# In short: as §1
# ELF5 = target: T11, ELF5 (Homo sapiens, UniProt Q9UKW6-2 1-255); details: protein: recombinant; tags: N-terminal GST; dsDNA, one strand shown
# T11 sequence: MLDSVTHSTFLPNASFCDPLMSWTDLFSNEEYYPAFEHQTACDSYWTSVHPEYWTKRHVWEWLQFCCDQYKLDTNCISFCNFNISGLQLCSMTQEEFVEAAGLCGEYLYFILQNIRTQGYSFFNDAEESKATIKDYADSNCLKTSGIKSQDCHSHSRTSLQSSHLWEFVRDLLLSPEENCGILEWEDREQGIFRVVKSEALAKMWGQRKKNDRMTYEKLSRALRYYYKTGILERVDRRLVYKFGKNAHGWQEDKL
# In short: as §1
# ETV3 = target: T12, ETV3 (Homo sapiens, UniProt P41162-2 1-143); details: protein: recombinant; tags: N-terminal GST; dsDNA, one strand shown
# T12 sequence: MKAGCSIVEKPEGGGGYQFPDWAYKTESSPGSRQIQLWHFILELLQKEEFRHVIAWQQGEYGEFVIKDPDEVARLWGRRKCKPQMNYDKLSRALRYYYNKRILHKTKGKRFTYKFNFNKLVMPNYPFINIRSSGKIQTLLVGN
# In short: as §1
# ETV6 = ETV6 (Homo sapiens, UniProt P41212 1-452); details: protein: recombinant; tags: N-terminal GST; dsDNA, one strand shown
# ETV6, sequence (P41212 whole entry): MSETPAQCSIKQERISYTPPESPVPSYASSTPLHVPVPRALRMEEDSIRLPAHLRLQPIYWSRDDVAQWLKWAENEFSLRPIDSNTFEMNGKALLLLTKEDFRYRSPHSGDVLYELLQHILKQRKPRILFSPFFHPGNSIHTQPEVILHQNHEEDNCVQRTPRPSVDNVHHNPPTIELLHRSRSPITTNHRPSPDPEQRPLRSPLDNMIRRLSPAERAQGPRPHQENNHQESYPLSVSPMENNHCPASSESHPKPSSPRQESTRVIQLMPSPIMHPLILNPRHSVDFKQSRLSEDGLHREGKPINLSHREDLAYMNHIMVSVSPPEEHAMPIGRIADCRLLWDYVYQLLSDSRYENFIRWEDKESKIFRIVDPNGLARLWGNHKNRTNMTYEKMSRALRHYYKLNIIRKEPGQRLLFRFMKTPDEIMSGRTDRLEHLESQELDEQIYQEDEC
# In short: as §1
sequence,measurement,setting,value
CCTTCG,binding signal,FEV,"1.38 fold enrichment (6-mer frequency, TF over GST control)"
same,binding signal,ETV5,"1.3 fold enrichment (6-mer frequency, TF over GST control)"
same,binding signal,HSF1,"1.88 fold enrichment (6-mer frequency, TF over GST control)"
same,binding signal,SPIC,"1.31 fold enrichment (6-mer frequency, TF over GST control)"
same,binding signal,ELF4,"1.39 fold enrichment (6-mer frequency, TF over GST control)"
same,binding signal,ELK4,"1.34 fold enrichment (6-mer frequency, TF over GST control)"
same,binding signal,ETV2,"1.39 fold enrichment (6-mer frequency, TF over GST control)"
same,binding signal,ELF3,"1.28 fold enrichment (6-mer frequency, TF over GST control)"
same,binding signal,CRX,"1.28 fold enrichment (6-mer frequency, TF over GST control)"
same,binding signal,ETV1,"1.5 fold enrichment (6-mer frequency, TF over GST control)"
same,binding signal,ERF,"1.36 fold enrichment (6-mer frequency, TF over GST control)"
same,binding signal,ETV3L,"1.36 fold enrichment (6-mer frequency, TF over GST control)"
same,binding signal,ETS2,"1.3 fold enrichment (6-mer frequency, TF over GST control)"
same,binding signal,SPDEF,"1.33 fold enrichment (6-mer frequency, TF over GST control)"
same,binding signal,ETV7,"1.38 fold enrichment (6-mer frequency, TF over GST control)"
same,binding signal,ELF5,"1.24 fold enrichment (6-mer frequency, TF over GST control)"
same,binding signal,ETV3,"1.12 fold enrichment (6-mer frequency, TF over GST control)"
same,binding signal,ETV6,"1.31 fold enrichment (6-mer frequency, TF over GST control)"
